Shown is part of a subset that was picked to be rich in hits.
N370S GC: inhibitors or activators of N370S glucocerebrosidase for Gaucher disease. P04062. N370S GC spleen homogenate, 4MU-glucoside fluorescence. Potency, µM (titrated, usually from 59.4 µM), without a hit: at the top dose activity change, negative = inhibition, hits mostly inhibitors. 330,000 compounds, 0.092% hits. AID 2101;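 also: potency is read from the fitted curve at half-maximal effect; 0% = full enzyme activity and -100% = no enzyme basal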
Glioma ERSR ind: inducers of ER stress response in human glioma cells; U87-MG GRP78 promoter luciferase reporter, 16 h; Potency, µM, for inactives: at the highest dose activation, most hits filed as activators; 420,000 compounds, 0.02% hits; also: potency is read from the fitted curve at half-maximal effect; series mostly up to about 76 µM; % of control where 0% means no effect; nearly all actives have a fitted effect of over 35% in size
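Stably transfected U87-MG human glioma cells carrying a GRP78-based luminescent sensor were seeded at 1000 cells/well, pin-dosed with compounds and incubated 16 h. Luciferase reagent was then added, and end-point luminescence was read after 10 min at room temperature.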
Anesthetic bind: candidate novel general anesthetic via apoferritin binding; P02791; apoferritin/1-aminoanthracene competitive binding, fluorescence; Potency, µM (highest dose often 77.5 µM), without a hit: at the highest dose activity change, negative = displacement, hits mostly inhibitors; 350,000 compounds, 0.074% hits; AID 485281; also: potency is read from the fitted curve at half-maximal effect; % is scaled to controls: 0 for no effect and ±100 for the full control effect; nearly all actives have a fitted effect of over 20% in size
Target sequence (P02791 2-175 limits assumed): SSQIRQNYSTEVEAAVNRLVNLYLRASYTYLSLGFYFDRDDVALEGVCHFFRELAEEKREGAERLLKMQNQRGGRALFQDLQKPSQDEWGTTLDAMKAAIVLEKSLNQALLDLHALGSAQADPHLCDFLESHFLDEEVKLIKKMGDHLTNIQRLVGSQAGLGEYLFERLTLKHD
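Probe: 1-aminoanthracene (50% saturated, PBS). Protein: horse-spleen apoferritin, 10 uM. Incubation: 10 min, room temperature. Detection: 380 nm excitation, 535 nm emission. Analysis: normalized response, four-parameter Hill.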
ClpP mod: qHTS Assay for Activators of ClpP; purified B. subtilis ClpP, FRET peptide cleavage, 20 min; Potency, µM (series often up to 57.5 µM), for inactives: at the top dose activity change, negative = active; 340,000 compounds, 1.9% hits; AID 651965, 2013; active = well fitted falling curve with a large enough effect; inconclusive = small, poorly fitted or top-dose-only effect; inactive = no such curve, though single readings can be large or run the other way; also: potency is read from the fitted curve at half-maximal effect; the source files actives as falling curves though it sought activators and does not explain the sign; nearly all actives have a fitted effect of over 65% in size
Target sequence (P80244 whole entry, looked up): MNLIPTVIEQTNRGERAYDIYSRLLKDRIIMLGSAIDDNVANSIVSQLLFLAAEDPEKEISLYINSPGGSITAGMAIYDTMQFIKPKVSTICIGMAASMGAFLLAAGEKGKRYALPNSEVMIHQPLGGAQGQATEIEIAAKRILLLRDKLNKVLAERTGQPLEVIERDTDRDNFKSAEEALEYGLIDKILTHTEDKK
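Purified B. subtilis ClpP, 10 microg/mL final in Tris/HCl pH8 with KCl, BSA, glycerol and Tween-20, cleaved an Abz/nitrotyrosine-quenched decapeptide. Fluorescence (ex 320, em 430) was read at 0 and 20 min at room temperature. Delta was normalized to 5.8 microM ADEP and DMSO/no-enzyme controls.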
CBFb-RUNX1 inh: blocks binding between human CBF-beta and RUNX1 | AlphaScreen CBFb-His/RUNX1-biotin binding, biochemical | Potency, µM (titrated, usually from 59.8 µM), inactives show top-dose activity, negative = inhibition, actives largely listed as inhibitors | 230,000 tested, under 10 active | AID 1477; also: % of control where 0% means no effect
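Room-temperature protein-protein interaction test with 30 nM each of His-tagged CBF-beta and biotinylated RUNX1, 15 min with compound, then 90 min with nickel plus streptavidin beads. Signal read in AlphaScreen mode.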
a7 integrin act: integrin-mediated muscular dystrophy alleviation activation | alpha7betagal myoblasts, beta-gal FDG fluorescence, 48 h | Potency, µM (titrated, usually from 38.3 µM), for inactives: at the highest dose activation, actives largely listed as activators | 350,000 compounds, 0.064% hits | AID 624291;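 also: potency is read from the fitted curve at half-maximal effect; 100% = response of the positive control SU9516; nearly all actives have a fitted effect of over 60% in size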
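Alpha7betagal+/- myoblasts (passage 13) were plated 16-24 hr, then exposed to compounds (1:260 dilution of DMSO stock) for 48 hours at 37C. After MPER lysis, β-galactosidase reporter activity was read as FDG fluorescence (ex 480/em 540) after 30 minutes.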
* marks the source's active call; other numbers are inactive results; i = inactive; ? = inconclusive; / = no result given; [ ] = dose if it differs, or a comment. Unless noted, calls follow the shape of the dose curve; as a rule, active = well fitted curve in the direction sought with a large enough effect; inconclusive = small, poorly fitted or top-dose-only effect, or another doubt; inactive = no such curve, though single readings can be large; an effect the other way counts as inactive or inconclusive.

SMILES	N370S GC	Glioma ERSR ind	Anesthetic bind	ClpP mod	CBFb-RUNX1 inh	a7 integrin act
Clc1ccc2[nH]c3c(N4CCC5(CC4)OCCO5)ncnc3c2c1	6%	-9%	-10%	13µM*	4%	-32%
CCCn1cc(S(=O)(=O)c2ccccc2)c(=O)c2cc(F)c(N3CCCCCC3)cc21	/	-4%	33%	28µM*	/	/
O=C(NCc1ccccc1Cl)c1cnc(N2CCCCC2)c2ccccc12	/	-3%	i	32µM*	/	/
COc1cccc(N2CCN(c3ncnc4c3c(-c3ccccc3)cn4-c3ccc(F)cc3)CC2)c1	/	-1%	-1%	-2%	/	/
OCCCN=c1cc(-c2ccccc2)oc2ccc(Cl)cc12	-16%	?	-17%	32µM*	3%	-64%
Nc1nc(SCc2ccccc2)ns1	4%	3%	?	-1%	2%	-22%
Cc1cc(NCCN(C)C)n2nc(-c3cccs3)cc2n1	-20%	-2%	-4%	28µM*	10%	28%
Cc1cc2n(n1)C(c1cn(-c3ccccc3)nc1C)Nc1ccccc1-2 (stereo not drawn)	5%	-1%	-5%	2.5µM*	-15%	4%
COc1cc(NC(=O)c2nccnc2N)cc(C(=O)Nc2cccc(C(F)(F)F)c2)c1	6%	-5%	-14%	124%	?	0%
CCOC(=O)c1c(NC(=O)c2ccn(CC)n2)sc2c1CCCC2	?	-3%	-11%	25µM*	5%	-14%
CCOc1ccc(C(=O)NCCc2sc(-c3ccc(F)cc3)nc2C)cc1	/	-2%	39%	25µM*	/	/
CS(=O)(=O)c1ccccc1C(=O)Nc1ccc(-c2nc3ccccc3[nH]2)cc1	-7%	3%	-6%	-8%	/	4%
Cc1[nH]nc2c1C(c1ccccc1)C1=C(CC(C)(C)CC1=O)N2 (stereo not drawn)	15%	-3%	-8%	28µM*	0%	-53%
COc1cc2nc(NC3CCN(Cc4ccccc4)CC3)nc(N3CCCN(C)CC3)c2cc1OC	/	/	/	4%	/	/
Cc1cc(C)cc(N2C(N)=NC(N)=NC2c2cccc(Cl)c2)c1 (stereo not drawn)	-25%	-5%	-5%	/	/	-15%
COC(=O)Nc1nnc(/C=C/c2ccc(OC)cc2)s1	7%	1%	-11%	22µM*	8%	1%
CCCCOc1cccc(C(=O)NNC(=S)NC2CCCCC2)c1	1%	-1%	-17%	25µM*	-1%	-25%
C[N+](C)(C)c1ccc(/C=C2\C=Cc3ccccc32)cc1	/	1%	/	1%	/	/
CC(O)Cn1ccccc1=N (stereo not drawn)	-4%	-1%	-3%	16µM*	8%	18%
CC1(C)C2CCC1(C)C(NC(=O)COC(=O)c1ccc(S(C)(=O)=O)c([N+](=O)[O-])c1)C2 (stereo not drawn)	/	-12%	/	0%	/	/
COc1ccccc1C(=O)Nc1nc(-c2ccc3c(c2)OCCO3)cs1	-1%	-2%	3%	25µM*	11%	?
O=C(Nc1ccc(-c2nc3ccccc3o2)cc1)c1ccc(N2C(=O)C3C4C=CC(C4)C3C2=O)cc1 (stereo not drawn)	9%	-2%	-2%	3.2µM*	-2%	19%
Cc1c(NC(=O)COC(=O)c2cc3c4ccccc4n(C)c3s2)c(=O)n(-c2ccccc2)n1C	-15%	-2%	-20%	25µM*	9%	-5%
CN(C(=O)COC(=O)c1ccccc1NCCO)C1CCS(=O)(=O)C1 (stereo not drawn)	?	-2%	/	20µM*	/	-6%
Cc1cc(C)c(OCC(=O)Nc2ccc(NC(=O)c3ccco3)cc2)c([N+](=O)[O-])c1	0%	-1%	2%	32µM*	2%	-14%
SMILES	N370S GC	Glioma ERSR ind	Anesthetic bind	ClpP mod	CBFb-RUNX1 inh	a7 integrin act
Nc1cc2[nH]c(=O)c3ccccc3c2cc1Br	/	-4%	/	-12%	/	-13%
COc1ccc2oc(CS(=O)c3ccccc3)c(C(=O)O)c2c1 (stereo not drawn)	-1%	0%	-7%	1%	/	13µM*
Cc1c(C)c2cc(Cl)c(O)c(CN3CCN(C)CC3)c2oc1=O	?	-1%	i	16%	9%	-8%
N#Cc1nc(-c2ccco2)oc1NCc1ccc(F)cc1	4%	-3%	-15%	8.9µM*	-10%	-19%
N#Cc1c(Nc2ccccc2)sc(C(=O)c2ccccc2)c1N	20%	1%	-16%	-2%	-7%	3%
COc1cccc(CN2CCC3(CC2)c2ccccc2[C@@H](NC(=O)c2ccccc2)[C@@H]3O)c1O	/	-4%	/	/	/	/
Cc1sc2ncnc(N3CCC(C(=O)Nc4cc(Cl)ccc4Cl)CC3)c2c1C	3%	-3%	/	-5%	/	-4%
CCOC(=O)N1CCN(c2nc(CN3CCCCC3CCO)nc3c(C)cccc23)CC1 (stereo not drawn)	/	-6%	/	/	/	/
O=S(=O)(c1cccc(F)c1)N1CCN(c2ncnc3scc(-c4ccc(F)cc4)c23)CC1	-4%	-2%	/	25µM*	/	-12%
CCN1CCCC1Cn1cnc2c([nH]c3ccc(Cl)cc32)c1=O (stereo not drawn)	-3%	-4%	-11%	-23%	5%	-42%
N#Cc1nc(Cc2ccccc2)oc1NCc1ccccc1Cl	9%	2%	-7%	-3%	1%	3%
N#Cc1nc(-c2ccco2)oc1N1CCC(Cc2ccccc2)CC1	?	4%	95%	25µM*	?	-13%[7.66 µM]
Cn1c(=O)[nH]c(=O)c2c1nc(Br)n2CCC(=O)c1ccccc1	2%[2.35 µM]	-2%	-13%	28µM*	17%	1%
N#Cc1cc([N+](=O)[O-])ccc1NC(=O)COC(=O)C12CC3CC(CC(C3)C1)C2	-10%	/	35µM*	/	?	/
Cc1ncc2c(c1CNC(=O)/C=C/c1cccs1)CCN(C(=O)C1CC(=O)OC13CCCCC3)C2 (stereo not drawn)	/	-3%	/	/	/	/
CC(=O)N1c2ccc(S(=O)(=O)N(C)CC(=O)NCc3ccccc3)cc2CC1C (stereo not drawn)	-19%	1%	4%	-2%	/	-26%
CCC[N+](C)(C)c1ccc(/C=C/c2ccncc2)cc1	/	-2%	/	2%	/	/
COc1ccc(-c2noc3c2-c2nc(-c4ccccc4C)sc2CC3)cc1	/	-3%	/	25µM*	/	-26%
CN(Cc1c(C(=O)N/N=C/c2cccc(F)c2)nnn1-c1nonc1N)c1ccccc1	-20%	-4%	?	-2%	/	5.6µM*
CCOC(=O)c1[nH]c2ccc(F)cc2c1NC(=O)CN1CCc2cc(OC)c(OC)cc2C1	-17%	/	-13%	/	-16%	/
COc1cccc(-c2cc(C(=O)Nc3ccncc3)c3ccccc3n2)c1	-18%	-2%	-12%	13µM*	/	2%
CC1(C(=O)O)NCCc2cc(O)c(O)cc21 (stereo not drawn)	-1%	-4%	150%	/	?	/
O=C(C[n+]1ccnc2ccccc21)c1ccc(Br)cc1	/	1%	/	1%	/	/
